Data as given in PubChem BioAssay AID1345083 (National Center for Advancing Translational Sciences (NCATS), 2018).
Among all 94,000 compounds or so, about 6,200 (6.6%) were called active. Not shown: some 31% with an inconclusive outcome. Only a selection was taken, and actives are over-represented in it overall. Unmarked numbers belong to inactive results. Calls follow the shape of the dose curve; as a rule, active = well fitted inhibition curve with a large enough effect; inconclusive = small, poorly fitted or top-dose-only effect; inactive = flat fitted curve, though single readings scatter.

test: Cytotoxic Profiling in HEK 293 Cell Line of Diverse Libraries Using Quantitative High-Throughput Screening; settings: HEK 293 viability, ATP luminescence (CellTiter-Glo), 48-72 h; series mostly up to 115 µM; activity change, negative = cytotoxicity: at the top concentration; also: nearly all actives have a fitted effect of over 60% in size
Method in brief: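 HEK 293 cells at 250 cells/well were exposed to compounds by pintool transfer for 48 or 72 hr at 37 degree Celsius, 5% CO2. Viability was read as ATP-coupled luminescence with CellTiter-Glo after 10 min at room temperature.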
% is scaled to controls: 0 for no effect and ±100 for the full control effect; potency is read from the fitted curve at half-maximal effect.

SMILES	activity change, negative = cytotoxicity	Potency	outcome
CCc1cccc(NC(=O)N2[C@@H]3CC[C@H]2CC(NC(=O)c2ccc(F)cc2)C3)c1 (some centres not stated)		39.8 µM (active)	
Cc1cnc(C(=O)NC2CC(c3nnc(CO)n3C3CC3)C2)[nH]1 (configuration not stated)			inactive
CCNC(=O)O[C@@H]1CO[C@H]2[C@@H]1OC[C@@H]2NC(=O)c1cccc(C(=O)OC)c1	-4.88% [at 172 µM]		
COc1c(F)cccc1CN1CCOc2cc([S+](=O)([O-])N(C)C)ccc2C1		79.4 µM (active)	
CC(c1cccs1)N(C)Cc1ccncc1 (configuration not stated)	-4% [at 172 µM]		
COCc1cc(=O)n(CC(=O)Nc2ccc(C)cc2)c(N2CCOCC2)n1	7.31%		
O=C(c1nc(-c2cccnc2)c2cnccn12)N1CCN(c2ncccn2)CC1	-2.6%		
c1cncc(CN2CC(Oc3ccc4c(c3)OCO4)C2)c1			inactive [at 172 µM]
CN1CCN(C2CCOC3(CCN(S(=O)(=O)c4cn(C)cn4)CC3)C2)CC1 (configuration not stated)	6.96%		
COc1ccc(CNC[C@H]2O[C@H](Cc3cc(-c4ccc(OC)cc4)on3)CC[C@@H]2O)cc1		35.5 µM (active)	
O=C(c1ccc(Cl)cc1)N1CCN(CCn2nc3n(c2=O)CCCC3)CC1	-9.57%		
CC1(C)[C@H](Cc2cc(CCO)on2)C[C@@H]1NCC1CC1	-3.06% [at 230 µM]		
O=C(NC1CCc2nnc(C3CC3)n2CC1)c1ccco1 (configuration not stated)	-27.7%		
Cn1ccc(C(=O)N2C[C@H]3CN(C4CCOCC4)C[C@@]3(C(=O)O)C2)n1	-0.816%		
CC(=O)N1Cc2ccccc2CC2(CCCCN2C)C1 (configuration not stated)	-7.55% [at 172 µM]		
O=C1NCc2ccccc2CC12CCN(Cc1ccc(O)cc1)CC2	2.63%		
O=C(Nc1ccc(Cl)cc1)N[C@H]1CO[C@H]2[C@@H]1OC[C@H]2O			inactive [at 172 µM]
CN(Cc1ccccc1)Cc1cc(CC2(NCc3ccc(CO)o3)COC2)no1	-11.7% [at 172 µM]		
Cn1cccc1C(=O)N1CC[C@@H]2NC(=O)[C@H]3C[C@H](NC(=O)C4CC4)CN3C(=O)[C@H]21			inactive [at 172 µM]
CC(=O)NCCC(=O)N1Cc2ccccc2CC2(CCCCN2CC2CCNC2)C1 (configuration not stated)	-3.49%		
CCn1ccc(C(=O)N2C[C@@H](F)C[C@H]2C(=O)N2CCCCC2)n1	5.92%		
COCCCN(CCC(=O)NCc1ccc(F)cc1)C(=O)c1cc(C)oc1C	-6.59%		
CN1c2cc(C(=O)Nc3ccccc3)ccc2C(=O)N2CCCCCC21 (configuration not stated)		79.4 µM (active)	
COCCN1CCC2(CCC1=O)CCN(C(=O)c1sc(C)nc1C)CC2	0.502%		
O=C(NCCN[S+](=O)([O-])c1cccs1)c1ccc(-c2cccc(C(F)(F)F)c2)cc1		44.7 µM (active)	
Cc1ccc(CN2CCOC[C@H]2c2ncc(-c3cccc(F)c3)[nH]2)cc1		70.8 µM (active)	

SMILES	activity change, negative = cytotoxicity	Potency	outcome
O=C(C1C2C(=O)N(C3CCCCCC3)C[C@@]23C=C[C@@H]1O3)N1CCS(=O)(=O)CC1 (some centres not stated)	-13.7%		
CC(C)(C)c1ccnc(N[C@H]2CO[C@H]3[C@@H]2OC[C@H]3OC(=O)Nc2cccc(C(F)(F)F)c2)n1		39.8 µM (active)	
CN1CC(=O)N(c2cccnc2)Cc2c1ncnc2N1CCN(c2ccccn2)CC1	3.25%		
COC1CCOC2(CCN(C(=O)c3cnccn3)CC2)C1 (configuration not stated)	-8.41%		
CNC(=O)c1cc(C)nc2onc(C3CCN(C(=O)c4ccc(C)cc4)CC3)c12	-0.605%		
CCC(=O)N1CCC2(CC1)CC(N1CCN(CC(C)C)CC1)CCO2 (configuration not stated)	-2.2%		
COc1ccc(C2(C(=O)NCc3cccc(C(F)(F)F)c3)CCOCC2)cc1	-18.9%		
CCCN1C(=O)NC(CC(=O)N2CCC(O)(c3ccc(C)cn3)CC2)C1=O (configuration not stated)	-16.1%		
CN(C)CCNC(=O)C[C@@H]1c2nc(NC(=O)c3ccc(C(C)(C)C)cc3)sc2C[C@@H]2[C@](C)(CO)[C@H](O)CC[C@]21C		31.6 µM (active)	
COc1ccc(NC(=O)CCC2CCN(S(=O)(=O)c3ccc(C)cc3)CC2)cc1F	-5.83%		
COCc1cc(=O)n(CC(=O)Nc2ccc(Cl)cc2)c(N2CCOCC2)n1	-23.5%		
COc1ccccc1CNC(=O)c1nn(CC2CC2)c2c1CNCC2	-11%		
CN(C)C(C(=O)N1CCC(N2CCSCC2)CC1)c1cccc(F)c1 (configuration not stated)	2.08%		
CN(CCc1noc(C2CN(S(=O)(=O)c3ccccc3)C2)n1)C(=O)c1ccncc1	-17.8%		
Cc1ccccc1C(=O)N1CCN(c2nccc(Nc3ccccc3Cl)n2)CC1		35.5 µM (active)	
CN1C[C@@H](NC(=O)c2ccc(C(C)(C)C)cc2)C[C@H]1c1nc(-c2ccc3ccccc3c2)no1		22.4 µM (active)	
N#Cc1cccc(C(=O)Nc2ccc([C@H]3OCC(=O)N(Cc4ccccc4)[C@@H]3CO)cc2)c1	-23.9%		
Cc1nc(N2CCC(NCCNc3ccncc3C)CC2)c2ccsc2n1		35.5 µM (active)	
OCc1cccc(-c2cc(C3=CCOCC3)c3cncn3c2)c1	-21.3% [at 172 µM]		
CCC(C(=O)NCCn1ccn2nc(-c3ccc(F)cc3)cc2c1=O)c1ccccc1 (configuration not stated)		20 µM (active)	
CC(=O)Nc1cccc(-c2nnc3n2CCCC3)c1	24.3%		
COc1ccc(CNC(=O)Cn2cccc2-c2nc(-c3ccc(F)cc3)no2)cc1	-3.89%		
Cc1nccnc1N1CCC(c2nnc(CN3CCCC3)n2C)CC1	-7.58%		
Cc1oc(-c2cccc(Cl)c2)nc1CN1CCCC(C(N)=O)C1 (configuration not stated)	-17.1%		
O=C(N[C@@H]1CN(c2ncccn2)C[C@H]1CO)c1ccco1	-4.45%		
C=CCN1C[C@@H]2CN(C(=O)CCc3cccc(OC)c3)C[C@]2(C(=O)O)C1	-5.09%		
